From ChEMBL document CHEMBL3988442, “University of Dundee, Small-Polar-MMV Screening Library” (2021)
The whole screen tested about 48,000 compounds, of which about 13,000 (27%) showed an effect of 50% or more. The list shows a part of the results.

These compounds were tested on Wolbachia pipientis (assay: Anti-Wolbachia Cell-Based Screen). Conditions: 5 µM.
Assay type: functional
Set-up: scale not given: in the data most compounds retested in dose-response had high values

SMILES | Percent Effect
COCC(C)NCc1nc(-c2ccc(C)cc2)c(-c2ccccn2)[nH]1 (stereo not given) | 22.14%
COCCN(C)C[C@@H]1CN(C(=O)c2cccc(C(F)(F)F)c2)C[C@@H]1CO | -9.662%
CC(=O)N1CCCN(CCCSc2ccccc2Cl)CC1 | -4.168%
COc1ccc(CN2CCc3c(CNC(=O)CC#N)nn(C)c3C2)cc1.O=C(O)C(F)(F)F.O=C(O)C(F)(F)F | 8.44%
COc1cccc(S(=O)(=O)CCNC2CCc3ncnn3C2)c1 (stereo not given) | 109.9%
Cc1cc(NC(=O)C(C)Nc2ccn(Cc3ccccn3)n2)on1 (stereo not given) | -74.41%
CCC1CN(CC(=O)NCc2ccco2)CCO1 (stereo not given) | -17.78%
Cc1nn(C)c(C)c1NC(=O)CNC(c1ccccc1)C1CCCC1 (stereo not given) | -3.756%
Cl.Cn1nc(C2CCCN(Cc3cc(F)ccc3F)C2)c2nccnc21 (stereo not given) | 109%
CCN(CC)CC(=O)N1CCN(CCc2ccncc2)CC1 | -8.418%
Cc1cccc(C2CCCN(C(=O)CN3CCCC3=O)C2)c1 (stereo not given) | -1.59%
Cc1ccccc1CSc1nc(N)cc(N2CCOCC(CO)C2)n1 (stereo not given) | 4.884%
Nc1ncncc1-c1noc([C@@H]2CCCN2CCCc2ccccc2)n1 | 5.428%
COc1ccc(-c2n[nH]cc2CN(C)CCc2scnc2C)c(F)c1 | -15.83%
COc1cccc2c1OCC(C(=O)NCCn1nc(C)c(Cl)c1C)C2 (stereo not given) | -38.77%
NC(=O)N1CCCC(C(=O)NCc2noc(Cc3ccccc3)n2)C1 (stereo not given) | 9.14%
CNC(=O)[C@H]1C[C@@H]2CN(S(=O)(=O)c3cccc(F)c3)C[C@@H]2N1C.O=C(O)C(F)(F)F | -6.312%
CN1CCN(C(=O)N2C[C@H]3CC[C@@H]2CN(Cc2ccccc2)C3)CC1 | -20.32%
CCCn1nccc1-c1nccnc1CC1CCN(C(C)=O)CC1 | 113%
Cl.Cl.Fc1cccc(-c2c[nH]c(C3CCCN3)n2)c1 (stereo not given) | -26.74%
CCN(Cc1nc2c(cnn2C)c(=O)[nH]1)Cc1ccccc1Cl | 128.5%
Cc1nc(CN2CCC(C(=O)O)(n3ccc(-c4ccco4)n3)CC2)co1 | 4.507%
CCN(CC1CCOC1)C(=O)NCc1nnc2n1CCCCC2 (stereo not given) | 91.82%

SMILES | Percent Effect
CCn1cc(CN2CCCCC2CCn2ccnc2C)cc1C#N (stereo not given) | -5.966%
Cc1nc(C)c(C(=O)N2CCc3[nH]nc(COc4ccccc4)c3C2)s1 | 5.403%
O=C(NCCNc1ccc(C(F)(F)F)cn1)c1cc(Cl)ccc1F | 114.8%
O=C(Cc1ccc(F)cc1)NCCNc1cc(N2CCCC2)ncn1 | 80.33%
NC(=O)C1CCN(CCCNC(=O)Nc2nccs2)CC1 | 104.9%
Cc1cccc(-c2nc(C)nn2CC(=O)NC2CCCC2)c1 | 6.583%
O=C1CCOC[C@]2(CN(Cc3ccccc3)C[C@H]2c2ccccc2F)N1 | 94.73%
Cc1cnn(CCCNC(=O)NCCS(=O)(=O)Nc2ccccc2)c1 | 96.15%
C=Cc1ccc(C(=O)N2CCCC(Nc3ccccc3)C2)cc1 (stereo not given) | -22.58%
Cc1ccc(C)c(OCCN2CCC(N3CCNC3=O)CC2)c1 | -4.141%
CCC(CNC(=O)Cc1cc(C)on1)Oc1cccc(F)c1 (stereo not given) | 6.278%
CC(C)N1CCC(CC(=O)N(C)CC(=O)c2ccc(O)cc2)CC1 | -41.3%
CC(C)OCCC1CCCCN1S(C)(=O)=O (stereo not given) | 3.961%
CC(C)N1[C@H](CN2CCCC2)C[C@@H]2CN(C(=O)c3ccoc3)CC[C@@H]21.O=C(O)C(F)(F)F.O=C(O)C(F)(F)F | -8.643%
CCS(=O)(=O)N1CCCC2(CCCN2Cc2cccc(Cl)c2)C1.O=C(O)C(F)(F)F (stereo not given) | -14.69%
Cc1ccc(C(CNCC2CC2)N2CCOCC2)s1 (stereo not given) | -12.57%
CC(C)c1nc(O)c2nnn(C[C@H]3CCCN(Cc4ccsc4)C3)c2n1 | 131.3%
O=C(C1CN(Cc2ccoc2)CC12CCOCC2)N1CCCC1 (stereo not given) | -22.56%
O=c1[nH][nH]cc1-c1ccnc(NCCc2ccc(F)cc2)n1 | 99.64%
CCC(CO)N(Cc1ccsc1)CC1CC1 (stereo not given) | -8.901%
Cc1ccc(N2CC[C@H]3OCC[C@@]3(C(=O)N3CCCO3)C2)nn1 | 93.84%
CC(C)(C)C(=O)NCCCc1nc2ccccc2[nH]1 | 0.1098%
